This is a sample that favours compounds with a hit; in the whole collection about 4.7% have one here.
ATXN2 expr inh = Primary qHTS for Inhibitors of ATXN expression; HEK-293 ATXN2-luciferase reporter, luminescence, 24 h; Potency, µM (doses to about 57 µM), hits mostly inhibitors; 360,000 compounds, 0.72% hits; note: nearly all actives have a fitted effect of over 55% in size
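qHTS (up to 57 uM final) was run with 24 h compound exposure of reporter cells at 37 °C. Each well was multiplexed: SteadyGlo luminescence measured ATXN2-luciferase expression after a fluorogenic Gly-Phe-AFC viability readout (25 uM final).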
ATXN viability = Viability Counterscreen for Primary qHTS for Inhibitors of ATXN expression. S2 cells (HEK-293 line with an ATXN2-luciferase reporter) viability, CellTiter-Fluor protease fluorescence, 24 h. Potency, µM (top dose mostly 56.7 µM), actives largely listed as cytotoxic. 400,000 compounds, 0.49% hits. AID 651635, 2014; note: nearly all actives have a fitted effect of over 40% in size
DRD3 agonist = qHTS of D3 Dopamine Receptor Agonist: qHTS; D3R DiscoveRx beta-arrestin cells, luminescence, 90 min; max activation, %; 410,000 compounds, 0.58% hits; AID 652048, 2013; in the data active = max activation above about 30%
Target sequence (P35462 whole entry, looked up): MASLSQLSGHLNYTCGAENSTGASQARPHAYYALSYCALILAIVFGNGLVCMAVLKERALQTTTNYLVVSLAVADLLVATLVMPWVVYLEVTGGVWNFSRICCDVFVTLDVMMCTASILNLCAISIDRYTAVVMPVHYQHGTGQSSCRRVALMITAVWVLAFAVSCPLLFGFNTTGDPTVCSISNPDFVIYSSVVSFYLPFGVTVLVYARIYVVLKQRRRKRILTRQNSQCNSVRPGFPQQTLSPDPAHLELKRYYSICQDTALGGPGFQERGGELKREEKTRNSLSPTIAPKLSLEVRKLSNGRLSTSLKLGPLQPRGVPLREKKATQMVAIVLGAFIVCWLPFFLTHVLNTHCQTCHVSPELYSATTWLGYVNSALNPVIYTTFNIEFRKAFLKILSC
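Cells at 1500/well, incubated overnight, then treated with pinned compounds (dopamine as control) for 90 min at 37 degrees C. DiscoveRx reagent added for 30 - 60 minutes at room temperature; luminescence read.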
HepG2 viability = qHTS for Inhibitors of TGF-b: Cytotox Counterscreen. HepG2 CAGA-GFP viability, ATP luminescence, 18 h. 410,000 compounds, 0.76% hits. Potency, µM (highest dose often 46.1 µM), usual class: cytotoxic. AID 588856, 2011
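HepG2 CAGA-GFP cells (1000/well, DMEM with 1% FBS) received compound, then TGF-beta at 500 pg/mL final, and were incubated 18 hours at 37 degrees C. Viability was read by CellTiter-Glo luminescence. Media-only wells were set as complete cell-killing and DMSO as no toxicity.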
TGFb inhibitor = qHTS for Inhibitors of TGF-b; HepG2 CAGA-GFP TGF-b/SMAD3 reporter, GFP fluorescence, 18 h; TGF-beta stimulated, 500 pg/mL final; Potency, µM (highest dose often 46.1 µM), most hits filed as inhibitors; 410,000 compounds, 1.2% hits; note: nearly all actives have a fitted effect of over 65% in size
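TGF-beta reporter screen: HEPG2 CAGA-GFP, 1% FBS, 500 pg/mL TGF-beta final, 18 h; per-cell GFP summed per well; curves fitted and categorized by class.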
DRD3 antagonist = qHTS of D3 Dopamine Receptor Antagonist: qHTS; AID 652054, 2013; D(3) dopamine receptor (Homo sapiens), P35462; max response, negative = inhibition, %; 360,000 compounds, 2.5% hits; D3R cells, DiscoveRx beta-arrestin luminescence, antagonist mode; hits give low values; in the data active = max response below about -50%; inconclusive = no clear call, values can overlap the other calls
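Cells expressing the human receptor were seeded at 1500 cells/well, incubated overnight at 37 degrees C in 5% CO2, then exposed to library compounds with dopamine controls for 90 minutes at 37 degrees C before luminescent detection.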
Large screens that a line does not name were inactive; ! = not active in a repeat. Unless noted, calls come from the whole dose curve; as a rule, active = well fitted curve in the direction sought with a large enough effect; inconclusive = small, poorly fitted or top-dose-only effect, or another doubt; inactive = no such curve, though single readings can be large; an effect the other way counts as inactive or inconclusive.

CCCCCOc1ccccc1/C(=C\SC)n1ccnc1	none (no result: DRD3 agonist, HepG2 viability, TGFb inhibitor, DRD3 antagonist)
Cc1ccc(CNc2ncnc3ccc(-c4ccoc4C)cc23)o1	TGFb inhibitor 16µM (no result: DRD3 agonist, DRD3 antagonist)
CC(C)c1nc2c(s1)CCc1onc(-c3ccc(Cl)cc3)c1-2	DRD3 agonist 31.7
Cc1ccc(NC(=O)NC2CC(=O)N(c3ccc4c(c3)OCCO4)C2)cc1 (stereo unspecified)	none
Cc1ccc(NCc2nc3ccccc3n2CCOc2ccccc2)cc1	ATXN viability inconclusive, TGFb inhibitor 17.8µM!
COc1ccc(N2CCN(c3ncnc4c3cnn4-c3ccc(F)cc3)CC2)cc1	none (no result: DRD3 antagonist)
COc1ccc(-c2cnc(C)o2)cc1S(=O)(=O)Nc1ccc(NC(C)=O)cc1	none (no result: DRD3 antagonist)
Clc1ccc(CNCCC2=CCCCC2)cc1	ATXN viability inconclusive, DRD3 antagonist -70.7
CN(CCN1CCc2ccccc2C1)Cc1nc(-c2ccc3c(c2)OCO3)no1	DRD3 antagonist -70
N#Cc1c(N)n(C2OC(CO)C(O)C2O)c2ncnc(N)c12 (stereo unspecified)	ATXN2 expr inh 0.3µM, ATXN viability inconclusive, TGFb inhibitor inconclusive, DRD3 antagonist inconclusive
CCOC(=O)CSc1nnc(C)c(=O)[nH]1	none
COc1cccc(/C=C/C(=O)NNC(=O)CCN2CCN(Cc3ccccc3)CC2)c1	DRD3 antagonist -52.8
CCc1[nH]nc2c1C1(CCN(C(=O)c3ccccc3)CC1)C(C#N)=C(N)O2	none
O=C(/C=C/c1ccc(F)cc1)NCC1Cc2cccc(-c3ncccn3)c2O1 (stereo unspecified)	none (no result: ATXN2 expr inh, DRD3 agonist, HepG2 viability, TGFb inhibitor, DRD3 antagonist)
CC1CCCN(C(=O)CSc2nnc3n(C4CCCC4)c(=O)c4ccccc4n23)C1 (stereo unspecified)	ATXN viability inconclusive, DRD3 agonist 46.6
O=S(=O)(CC(CN1CCCC1)N1CCCC1)c1ccc2ccccc2c1 (stereo unspecified)	ATXN viability 11µM, DRD3 antagonist inconclusive
CN1OC[C@@H]2CN(Cc3ccccc3)[C@H](c3cccc(-c4ccc(C#N)cc4)c3)C[C@@H]21	TGFb inhibitor 10µM
COc1ccc(/C=N/NC(=O)CCSc2nc3ccccc3s2)cc1OC	none
CN(C)/[N+]([O-])=N/Oc1ccc([N+](=O)[O-])cc1C(F)(F)F	none (no result: ATXN2 expr inh, ATXN viability, DRD3 agonist, DRD3 antagonist)
Cc1cc(C)c(S(=O)(=O)NCC(c2ccco2)S(=O)(=O)c2cccs2)c(C)c1 (stereo unspecified)	TGFb inhibitor inconclusive (no result: ATXN2 expr inh, ATXN viability, DRD3 antagonist)
CCC(=O)c1ccc(OCC(O)CN2CCc3ccccc3C2)cc1 (stereo unspecified)	ATXN viability inconclusive, DRD3 antagonist -75 (no result: ATXN2 expr inh)
Cc1ccccc1CSc1cn(CC(=O)N2CCCCC2)c2ccccc12	none (no result: ATXN2 expr inh, ATXN viability, DRD3 antagonist)
CC(C)C(=O)Nc1ccc(COc2ccccc2CN(Cc2ccccc2)C(=O)OC(C)(C)C)cc1	none
C=CC[n+]1c(/C=C2\C=Cc3cc(C)ccc3N2CC)ccc2ccccc21	ATXN viability 7.9µM, HepG2 viability 14µM, TGFb inhibitor 4µM (no result: ATXN2 expr inh)
COc1ccc(O)c(/C=N/n2c(-c3ccco3)csc2=Nc2cccnc2)c1	TGFb inhibitor inconclusive
CN(C)[C@@H]1CCC[C@H]1OC(=O)C(c1ccccc1)c1ccccc1	DRD3 antagonist -53
O=C(NC1CC(=O)N(c2cccc(F)c2)C1)C1CCCC1 (stereo unspecified)	none (no result: ATXN2 expr inh, ATXN viability, DRD3 antagonist)
Cc1ccc2c(c1)c1c(n2CC(O)Cn2c(C)nc3ccccc32)CCCC1 (stereo unspecified)	ATXN2 expr inh inconclusive, ATXN viability 32µM, TGFb inhibitor inconclusive
Cc1nc(SCC(=O)N2CCN(c3ccccc3)CC2)c2oc3ccccc3c2n1	ATXN viability inconclusive, DRD3 agonist 42
O=C(CC1C(=O)OCCN1Cc1ccccc1)Nc1cccc(Cl)c1 (stereo unspecified)	none (no result: DRD3 antagonist)
CC(=O)c1ccc(OCC(O)COc2ccc(C(C)=O)cc2)cc1	none

Screening results deposited in PubChem BioAssay by National Center for Advancing Translational Sciences (NCATS).
